Tested on: LXRb:RXRa (NR concentration 270 nM, RXRa partner concentration 90 nM)
Test: PBM binding z-score (relative to random genomic background probes); higher = stronger binding; sequences stand for … in GC…GCGATTGACAGCGTAGAATGAAGG
Outline: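 Scanned fluorescence from custom Agilent 4×180K protein-binding microarrays was regression-normalized. Binding z-scores use random background probes as reference. Ligand-free nuclear receptor dimers were incubated on the arrays for 1 h and detected with antibodies against each partner (one per run).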

First: CGTCCAAGGTCAAGGTCGGTGAAAGAGACTCGAA
Second: TCTTGTAGATCAATAGAGGTTCAGAAAGTGCGCT
The PBM binding z-score of the first is higher: 4.22 for the first, 0.293 for the second.

Going from CCTACTGGGCCAACGTCATTGATCAGTCAAAGCA to AGAACGAGGGCACGCAGAGTTGATAGCAGAGTAG, the PBM binding z-score rises from -0.492 to 0.439.

Compared with GCCTATAGGTAATACAAGGTGAAAGTCCGATTGT, TAGCCTAGGTCATTGGGCGAGTATAGTACGCATC is higher in PBM binding z-score: 0.783 for the first, 2.06 for the second.

Compared with ACAGACAGGTGAGTGAAGGTAACTAAGCTGGACG, TTACCAAGTTGAGCTGAGGTCGTTGATCCAACTC is higher in PBM binding z-score: -0.48 for the first, 0.536 for the second.

Going from TGAGTGAGGTTAAAGATCAGGGAACGTGGCGTCG to CCTCGGAGGACTGAAGGTCAGAGCTGTCCGCTTT, the PBM binding z-score falls from 1.88 to 0.745.

Going from CCTACTGGGCCACGGTCATTGATCAGTCAAAGCA to GGAACGAGGACATTCGAGTTGATAGCATGGCGAT, the PBM binding z-score falls from -0.408 to -0.72.

First: CTACCAAGGAGAACAAGGTCGTTGATTACTATTC
Second: TCGAGTAGGTTGGGGGCATTCAGAATGGCGTCGA
The PBM binding z-score of the first is lower: 0.992 for the first, 3.96 for the second.

Going from CCAGATAGGTGAAAGGTAACTCAGTCTGGTACGC to ACTCGGAGGACAAAGGCCAGAGCTACGCCAGTGA, the PBM binding z-score falls from 1.14 to -1.08.

First: CAAACTAGGTCAAGTTCAAAGTCGGTTTGTGCCA
Second: GTACCAAGGTGGATAGGTCGTTGATGAGTAGGCG
The PBM binding z-score of the first is higher: 3.64 for the first, -0.255 for the second.

Going from TCTGCTCGGTCAGTTGGTCAGCTAACGAGCTGCC to CATACAGTGTCAGCTAGGCCAGAGTAGGGACGGC, the PBM binding z-score falls from -0.506 to -0.652.

First: CGTCCAAGGACAAAGGTCAGTGAAGAGATGACGG
Second: TCTATTACTTGATTAGGGCAACCGAAACAGCGGA
The PBM binding z-score of the first is higher: 2.85 for the first, 0.812 for the second.

Compared with ACTATTAGTTGAGACGAGGACAACCGATAGGTTG, GGTATTAGTTGAAAGGGCAACCGAATGATTCTCG is higher in PBM binding z-score: -0.324 for the first, 1.41 for the second.

Compared with CCGACTGGGGCAAGGGTACCATAACGCACAGCCA, CGTCCAAGGTCAGCAGGTCAGTGACAGCGACGTG is higher in PBM binding z-score: -0.192 for the first, 2.99 for the second.

Going from CAAGCTAGGTCACGAAAGGTCAAAGTCGAATGAC to TAGCCTAGGTCATGCGGGCCATTATAGTGTCGGC, the PBM binding z-score falls from 7.63 to 1.96.

First: CAAACTAGGTCACCGGAAGGTCAAAGACCGCATG
Second: TCATATAGGTAAATGCTAGGTGAAAGCCCGATCT
The PBM binding z-score of the first is higher: 4.91 for the first, 0.675 for the second.

Going from CTCGAAAGGTCGTGCTCAGGCGAGTATACCAAAC to GCTAGTTGGTCAGTAAAAGTTCACACACCGGTCG, the PBM binding z-score falls from 2.93 to 1.73.

Compared with CCGACTGGGGCATAAGGTTACCTTAAGCCAGCCC, TAGCCTAGGTCATTCAGGGGCCAGTAAAGAAAGC is higher in PBM binding z-score: 0.631 for the first, 3.17 for the second.

Compared with CATACTGGGTCAGCTAGGCCAGAGTAGGGACGGC, CAGCCTAGGTCAGTGCCAGTATAGGAGGAACGTT is higher in PBM binding z-score: 0.249 for the first, 0.349 for the second.

Going from TCTCGGAGGACACGAAAGGTCAGATCTCGACATC to CAAACTAGGTCAAAGGTCCAAGTCGAGCCAACCA, the PBM binding z-score falls from 3.85 to 3.08.

CAAACTAGGTCCAAGGTCAAAGTCGAGCCAACCA showed a PBM binding z-score of 3.75.

Source: the supplement of paper PMC6555819
